109 compounds from PubChem BioAssay AID686978 (National Center for Advancing Translational Sciences (NCATS), 2013) can be followed below.

Screen size: about 420,000 compounds; about 64,000 (15%) were called active. Not shown: some 27% with an inconclusive outcome. The call rests on the fitted dose curve; in most records, active means well fitted inhibition curve with a large enough effect; inconclusive means small, poorly fitted or top-dose-only effect; inactive means flat fitted curve, though single readings scatter. The list is a sample of the results. A call without a number means that no potency is given here.
Potency means the concentration at half of the fitted maximal effect.

A short description of this assay: qHTS for Inhibitors of human tyrosyl-DNA phosphodiesterase 1 (TDP1): qHTS in cells in absence of CPT. Further: nearly all actives have a fitted effect of over 55% in size. The settings on record: DT40 Tdp1-/- hTDP1 cells, no CPT, ATP luminescence, 48 h; activity change, negative = growth inhibition: at 46.2 µM (top of the series). An outline of the steps: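 A cellular qHTS used chicken DT40 cells lacking endogenous Tdp1 but carrying stably transfected human TDP1. Compounds were applied without camptothecin, and cell growth kinetics were judged by ATP-dependent luminescence after ≥48 hr.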
For orientation: Quantitative high-throughput screening tests each substance at several concentrations.
On to `Cc1nc(COc2cc3oc(=O)cc(C)c3cc2Cl)cs1`, for which the Potency entry was “inactive”.
Under `CC(C)c1nnc(NC(=O)C2CC(=O)N(CCc3ccc(F)cc3)C2)s1` (centres undefined) stands “inactive”.
`COc1cccc(NC(=O)CN(C)S(=O)(=O)c2ccc(C)cc2)c1`: the Potency result was “inactive”.
To `O=C(Nc1nc2ccc(F)cc2s1)c1nc(SCc2ccccc2F)ncc1Cl` belongs “inactive”; to `Nc1c(-c2ccc(F)cc2)cnn1C1CCS(=O)(=O)C1` (centres undefined), “inactive”; to `CC(C)=CCC/C(C)=C/C(=O)O`, “inactive”.
Consider `Cc1ccc(NC(=O)CCNC(=O)c2ccc([N+](=O)[O-])cc2)cc1S(=O)(=O)N1CCOCC1`, for which the Potency entry was “inactive”.
To `CN1CCN(Cc2nc3c(c(=O)n(C)c(=O)n3C)n2Cc2cccc3ccccc23)CC1` belongs “inactive”.
To `Nc1nnn(CC(=O)N/N=C/c2ccc(O)cc2)n1` belongs “inactive”; to `Cc1ccc2cccc(NC(=O)C(C)Oc3ccc(C)c(C)c3)c2n1` (centres undefined), “inactive”; to `CC1(C)CCc2nc(SCc3ccccc3)c(C#N)cc2C1`, “inactive”.
To `COc1ccc2c(c1)NC(=O)C2CC(=O)N1CCOc2c(cc(-c3cnc4ccccc4c3)cc2OC)C1` (centres undefined) belongs 18.4 µM (active); to `O=C1c2ccccc2NC(c2ccccc2O)N1NS(=O)(=O)c1ccccc1` (centres undefined), “inactive”; to `COc1ccc(N2C(=O)CC(Nc3ccc(F)cc3)C2=O)c([N+](=O)[O-])c1` (centres undefined), “inactive”.
Regarding `O=C(C(=O)N1CCN(c2ccccc2)CC1)c1ccc2c(c1)OCO2`, the Potency entry is “inactive”.
With `COC(C(=O)NCc1ccccc1C)c1ccccc1` (centres undefined), the Potency result is “inactive”.
To `O=S(=O)(NC(=S)Nc1ccccc1)c1ccc(F)cc1` belongs “inactive”; to `CN(C)S(=O)(=O)c1ccc(NC(=O)COC(=O)c2n[nH]c3ccccc23)cc1`, 13 µM (active); to `Fc1ccc(/C=N/n2c(COc3ccccc3)n[nH]c2=S)cc1`, “inactive”.
Under `CCOC(=O)N1CCN(CCC(=O)Nc2cc(OC)ccc2OC)CC1` stands “inactive”; under `CC(=O)OCC(=O)C1(O)CCC2C3CC(C)C4=CC(=O)CCC4(C)C3C(O)CC21C` (centres undefined), “inactive”.
With `CCOC(=O)c1c(NC(=O)c2cccs2)sc(C)c1C`, the Potency result is “inactive”.
To `N#CCSc1nc(-c2ccccc2)nc2ccc(F)cc12` belongs “inactive”; to `COCCCNC(=O)CNC(=S)N(Cc1cc(OC)c(OC)c(OC)c1)C1CCCC1`, “inactive”; to `Cc1ccc(NC(=O)C2CC(c3ccc(F)cc3)=NO2)cc1` (centres undefined), “inactive”.
To `S=C(NN=Cc1ccccn1)Nc1ccccn1` belongs 1.46 µM (active); to `COc1cccc(CCNC(=O)COc2cccc3c2OC(C)(C)C3)c1`, “inactive”.
For `COc1ccccc1OCc1nnc(SCC(N)=O)n1-c1ccccc1`, the Potency result was “inactive”.
`Cc1ccc(SCCC(=O)NCc2ccccn2)cc1`: the Potency entry is “inactive”.
Consider `CCOC(=O)C1CCN(C(c2cc3cc(C)cc(C)c3[nH]c2=O)c2nnnn2C2CCCCC2)CC1` (centres undefined), for which the Potency entry was “inactive”.
In the case of `CN/C(=C\[N+](=O)[O-])NCCSCc1csc(CN(C)C)n1`, the Potency entry is “inactive”.
As to `FC(F)(F)C1CCCN(c2nsc3ccccc23)C1` (centres undefined), the Potency was 2.59 µM (active).
With `c1ccc(C[C@H]2CNCCN2CCC23CC4CC(CC(C4)C2)C3)cc1`, the Potency was 10.3 µM (active).
In the case of `CC(=O)C[C@H](O)CC(=O)[C@@H]1OC(=O)[C@@H](C)C/C=C\Cc2ccccc21`, the Potency result was “inactive”.
To `Cc1ccc(N=Nc2c(C)[nH]n(-c3ccccc3)c2=O)cc1` belongs “inactive”.
Under `O=C(CN1CCOCC1)Nc1c2c(nc3c1CCC3)CCC2` stands “inactive”; under `C[C@H](CO)N1C[C@H](C)[C@@H](CN(C)C(=O)NC2CCCCC2)Oc2ccc(NC(=O)c3ccncc3)cc2C1=O`, “inactive”.
Take `COc1ccccc1CN1CCC(CNC(=O)c2cnn(-c3ccccc3Cl)c2C2CCN(C(=O)OC(C)(C)C)CC2)CC1`: the Potency was 8.2 µM (active).
Regarding `O=C(C[C@H]1CC[C@@H](NC(=O)c2ccncc2)[C@@H](CO)O1)NCC1CC1`, the Potency entry is “inactive”.
Under `Cn1cccc1/C=C1\SC(=O)N(CC(=O)Nc2ccc(F)cc2)C1=O` stands “inactive”; under `CC1=C(C(=O)OCC(C)C)C(c2ccc(OCc3ccccc3)cc2)N2C(=O)CCSC2=N1` (centres undefined), 16.4 µM (active); under `Cn1c(SCC(=O)Nc2ccc(Br)cc2F)nnc1-c1ccco1`, “inactive”.
To `CNc1nc(=O)n(C2CCCO2)cc1C` (centres undefined) belongs “inactive”; to `COc1ccc(CNC(=O)Cn2nnc(-c3ccc(S(C)(=O)=O)cc3)n2)cc1`, “inactive”; to `Cc1ccsc1/C=N/NC(=O)Cc1cc(=O)[nH][nH]1`, “inactive”.
To `COc1ccc(Cl)cc1NC(=O)CSc1nc(-c2cccs2)cc(C(F)(F)F)n1` belongs 20.6 µM (active); to `CCOC(=O)CN1CCC(c2ccccc2)CC1`, “inactive”; to `O=C(Nc1ncccc1O)c1ccc(C(=O)c2ccccc2)cc1`, 23.1 µM (active).
In the case of `CCN(C(=O)COC(=O)CCC(=O)c1cccs1)C1CCCCC1`, the Potency entry was “inactive”.
To `COc1cccc(CN2C(=O)CCC2(C)C(=O)NC2CCCCCC2)c1` (centres undefined) belongs “inactive”.
To `CC(OC(=O)c1cc2ccccc2o1)C(=O)Nc1ccc(N2CCOCC2)cc1` (centres undefined) belongs “inactive”; to `CCCn1c(N)c(C(=O)CSc2nnc(-c3cccnc3)n2-c2ccc(C)cc2C)c(=O)[nH]c1=O`, “inactive”.
On to `O=C(O)Cc1ccc(-c2ccccc2)cc1`, for which the Potency entry is “inactive”.
Under `Nc1ccc(Oc2ccc(Cl)cc2)cc1` stands “inactive”.
As for `CCN(CC(=O)Nc1c(F)cccc1F)C(=O)Cc1cccs1`, the Potency entry is “inactive”.
Under `Cc1ccc(-c2ccc(CN3C(C(C)C)C(=O)N(Cc4cn(CCC5OCCCO5)nn4)CCS3(=O)=O)cc2)cc1` (centres undefined) stands 11.6 µM (active); under `COc1ccc(CCn2nnnc2C(c2ccccc2)N2CCN(C)CC2)cc1OC` (centres undefined), “inactive”; under `CC(=O)Nc1cccc(C(=O)OCN2C(=O)c3ccccc3C2=O)c1`, “inactive”.
For the compound `Cc1ccc(C(=O)NC2CCN(C(=O)N3CCOCC3)CC2)cc1`, the Potency entry is “inactive”.
In the case of `CCN(CC(=O)Nc1ccc(OC)cc1)C(=O)CSCc1ccc(C)cc1`, the Potency result was “inactive”.
To `CC(C)(C)NC(=O)CN(C(=O)c1ccc(Cl)nc1)c1cccc2ccccc12` belongs “inactive”; to `COc1cc(Cl)c(C)cc1NC(=O)[C@@H]1CCCN1C(=O)c1cccs1`, “inactive”.
In the case of `CCCNC(=O)c1ccccc1NC(=O)CSCc1ccc(OC)cc1`, the Potency entry was “inactive”.
Under `CC(OC(=O)c1ccc(-n2cnnn2)cc1)C(=O)NCc1ccccc1` (centres undefined) stands “inactive”.
To `COc1ccc(NC(=O)CSc2nncc(=O)n2N)cc1OC` belongs “inactive”.
`COc1ccccc1CNCc1ccc(C(=O)O)s1`: the Potency result is “inactive”.
To `Cc1cccc(C(=O)NCC(=O)OCC(=O)N(C)CC(=O)Nc2ccccc2Cl)c1` belongs “inactive”; to `Cc1cc(C(=O)CSc2nc(N)cc(=O)[nH]2)c(C)n1CCc1ccc(Cl)cc1`, 16.4 µM (active); to `CCOc1ccc(CCNC(=O)c2csc3c2CCCCC3)cc1`, “inactive”.
As for `COc1cc([N+](=O)[O-])cc([N+](=O)[O-])c1NC(=O)N1CCOCC1`, the Potency result was “inactive”.
Under `O=C1CSC(c2ccc(Cl)cc2)N1` (centres undefined) stands “inactive”; under `Cc1ccc(CN2CCCOCCS2(=O)=O)cc1`, “inactive”; under `O=C(NCC(c1ccc(Cl)cc1)N1CCOCC1)c1ccccc1F` (centres undefined), 13 µM (active).
For the compound `O=C(NCc1ccncc1)C(=O)NCC1OCCN1S(=O)(=O)c1ccc(Br)cc1` (centres undefined), the Potency result is “inactive”.
Under `Cc1c(CCC(=O)O)c(=O)oc2cc3occ(-c4ccccc4)c3cc12` stands “inactive”.
Under `Cc1ccc(NS(=O)(=O)c2ccc(-c3ccc(=O)[nH]n3)o2)c(C)c1` stands “inactive”; under `CCN1CCN(C(c2ccc(C)cc2)c2c(O)cc(C)n(Cc3ccco3)c2=O)CC1` (centres undefined), “inactive”; under `O=C(O)CCCCC(=O)O`, “inactive”.
Under `COc1ccc(C2CC(=O)c3c(O)cc(OC4OC(COC5OC(C)C(O)C(O)C5O)C(O)C(O)C4O)cc3O2)cc1O` (centres undefined) stands “inactive”.
Take `COc1ccc(CNS(=O)(=O)c2ccc(NC(=O)N3CCCCC3)cc2)cc1`: the Potency was 20.6 µM (active).
For `COCCNC(=O)C(c1ccc(O)cc1)N(C(=O)CCC(=O)Nc1nccs1)c1ccc(C)cc1` (centres undefined), the Potency entry was “inactive”.
As to `COc1ccc(CNC(=O)Cn2nnc(-c3ccccc3F)n2)cc1`, the Potency entry was “inactive”.
Under `Cc1cc2ccccc2n1CCNC(=O)c1ccc(F)cc1` stands 18.4 µM (active).
To `Cc1ccc(C(=O)Nc2ccc(NC(=O)c3cccs3)cc2)c(C)c1` belongs “inactive”; to `COc1cc(/C=N/NC(=O)c2ccc(N3CCCC3=O)cc2)ccc1O`, 16.4 µM (active).
Take `COc1ccc(S(=O)(=O)N2CCSCC2)cc1`: the Potency entry was “inactive”.
Under `CCNC(=S)Nc1cccc(Cl)c1C` stands “inactive”; under `CCc1cccc(C)c1NS(=O)(=O)c1ccc(-c2cc(C)no2)s1`, 0.517 µM (active).
Regarding `CCOC(=O)N1CCN(C(=O)CSc2nc(C)nc3c2c(=O)n(C)c(=O)n3C)CC1`, the Potency result is “inactive”.
Under `CCOC(=O)c1c(NC(=O)C2(C)Cc3ccccc3C(=O)O2)sc2c1CCCC2` (centres undefined) stands 16.4 µM (active).
With `Cc1nn(C)c(C)c1S(=O)(=O)N1CCC(CO)(Cc2ccc(Cl)cc2)CC1`, the Potency is 16.4 µM (active).
To `COc1ccccc1C(c1nnnn1CC1CCCO1)N1CCN(c2ccccc2)CC1` (centres undefined) belongs “inactive”; to `CCN(CC)C(=O)Cn1cc(S(=O)(=O)CC(=O)NCc2ccc3c(c2)OCO3)c2ccccc21`, “inactive”.
In the case of `O=S1(=O)CCOC[C@H](Cc2ccccc2)N1Cc1ccccc1Br`, the Potency result was “inactive”.
Regarding `CCO[C@H]1OC(C(=O)N2CCOCC2)=C[C@@H](c2ccc3c(c2)OCO3)[C@@H]1CCCO`, the Potency result is “inactive”.
To `COc1ccc2c(C)cc(SCC(=O)NCC3CCCO3)nc2c1` (centres undefined) belongs “inactive”; to `Cc1ccc(S(=O)(=O)N2C[C@@H]3CCCC[C@@H]3[C@@H](C)[C@H]2c2cn(Cc3ccccc3)c3ccc(F)cc23)cc1`, 6.51 µM (active).
Regarding `Cc1ccc(-c2nc(CSCC(=O)NC3CCN(Cc4ccccc4)CC3)c(C)o2)cc1`, the Potency was 16.4 µM (active).
`CCc1c(-c2ccc(F)cc2)ncn1Cc1cccc(-c2ccccc2)c1`: the Potency was 11.6 µM (active).
As for `Cn1c(=O)n(C)c2cc(/C=N/NC(=O)c3cccc(Br)c3)ccc21`, the Potency entry is “inactive”.
To `COc1ccc(CCNC(=O)c2c3c(nc4ccccc24)C(=O)N(C2CCCCC2)C3)cc1OC` belongs 23.1 µM (active).
To `O/N=C(\C[n+]1ccccc1)c1ccc(Br)cc1` belongs “inactive”; to `c1ccc2cc(OCCN3CCCC3)ccc2c1`, “inactive”; to `CN1CCC2(CC1)CCN(S(=O)(=O)c1ccccc1)CC2`, “inactive”.
To `Nc1ncnc2c1cnn2C1CC(O)C(CO)O1` (centres undefined) belongs “inactive”; to `Cc1c(C(=O)NCC2CCCN(C)C2)cnn1-c1nccc(-c2ccco2)n1` (centres undefined), “inactive”.
`O=C(Nc1ccc(OC(F)(F)F)cc1)c1ccc2c(c1)no[n+]2[O-]`: the Potency was 3.66 µM (active).
Consider `Nc1nc(O)c(CC(=O)O)s1`, for which the Potency entry is “inactive”.
Under `O=C(CCN1C(=O)c2ccncc2C1=O)Nc1cc(F)ccc1F` stands “inactive”.
